Columns and labels:
Assay in all cases: DAPPL (digital affinity profiling via proximity ligation, sequencing); 10 mM Tris-HCl pH 7.5, 50 mM NaCl, 1 mM DTT, 4% glycerol, room temperature, 30 min; GST-TFs on glutathione beads, 16-mer random dsDNA library, 0.1% formaldehyde crosslink after washing; high values mean tight binding
Conditions in all cases: protein: recombinant; tags: N-terminal GST; dsDNA, one strand shown
[1] = biological target: T1, FLI1 (Homo sapiens, UniProt Q01543 1-452)
T1 sequence: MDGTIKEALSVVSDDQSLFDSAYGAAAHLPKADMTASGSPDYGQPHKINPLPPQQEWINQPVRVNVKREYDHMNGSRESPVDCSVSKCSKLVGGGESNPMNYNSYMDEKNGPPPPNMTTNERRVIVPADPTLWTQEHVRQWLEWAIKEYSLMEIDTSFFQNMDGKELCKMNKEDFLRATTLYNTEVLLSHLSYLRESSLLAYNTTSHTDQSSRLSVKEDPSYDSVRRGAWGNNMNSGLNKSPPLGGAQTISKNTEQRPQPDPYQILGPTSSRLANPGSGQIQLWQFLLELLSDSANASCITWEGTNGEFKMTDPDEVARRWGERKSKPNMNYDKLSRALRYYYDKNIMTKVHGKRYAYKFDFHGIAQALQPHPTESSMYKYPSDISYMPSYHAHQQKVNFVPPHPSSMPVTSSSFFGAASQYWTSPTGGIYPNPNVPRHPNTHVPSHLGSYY
Method in brief: (§1)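 After expression in yeast as GST fusions, human transcription factors were bound to glutathione beads, DNA-barcoded and mixed with a tag-only sample. The pools were incubated with 200 nmole of a 16-mer random double-stranded DNA library in Tris/NaCl/DTT/glycerol buffer (30 min, room temperature), washed and crosslinked with 0.1% formaldehyde. Proximity ligation with BsaI/T4 ligase ran for 1 h at 37 °C, before PCR amplification and sequencing on an Illumina NextSeq500. Binding signal is a hexamer's read frequency for a factor divided by its frequency for the tag-only sample.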

[2] = biological target: T2, ELK1 (Homo sapiens, UniProt P19419 1-428)
T2 sequence: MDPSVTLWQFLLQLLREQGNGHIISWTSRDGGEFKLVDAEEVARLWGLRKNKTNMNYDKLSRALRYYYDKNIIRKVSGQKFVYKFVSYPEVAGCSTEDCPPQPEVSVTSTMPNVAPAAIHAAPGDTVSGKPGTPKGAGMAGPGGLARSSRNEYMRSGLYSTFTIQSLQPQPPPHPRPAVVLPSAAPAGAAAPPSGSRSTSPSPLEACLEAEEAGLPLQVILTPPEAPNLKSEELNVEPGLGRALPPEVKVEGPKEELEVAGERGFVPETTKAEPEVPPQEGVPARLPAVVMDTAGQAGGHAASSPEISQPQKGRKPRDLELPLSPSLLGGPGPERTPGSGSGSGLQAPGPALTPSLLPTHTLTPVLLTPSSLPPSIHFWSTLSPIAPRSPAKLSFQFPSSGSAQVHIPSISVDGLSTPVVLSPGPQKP
Method in brief: as §1

[3] = biological target: T3, GABPA (Homo sapiens, UniProt Q06546 1-454)
T3 sequence: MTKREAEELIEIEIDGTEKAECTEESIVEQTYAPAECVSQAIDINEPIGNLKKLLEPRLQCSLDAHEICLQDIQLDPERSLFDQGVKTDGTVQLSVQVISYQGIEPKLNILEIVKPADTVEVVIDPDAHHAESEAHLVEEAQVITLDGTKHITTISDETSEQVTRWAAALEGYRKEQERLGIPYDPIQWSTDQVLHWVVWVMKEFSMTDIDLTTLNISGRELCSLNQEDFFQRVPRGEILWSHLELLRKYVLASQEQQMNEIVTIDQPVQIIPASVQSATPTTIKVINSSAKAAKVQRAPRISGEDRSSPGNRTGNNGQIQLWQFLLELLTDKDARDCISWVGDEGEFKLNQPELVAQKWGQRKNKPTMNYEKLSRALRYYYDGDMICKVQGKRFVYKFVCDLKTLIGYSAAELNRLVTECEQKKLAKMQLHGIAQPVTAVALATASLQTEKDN
Method in brief: as §1

[4] = biological target: ELF1 (Homo sapiens, UniProt P32519 1-619)
Method in brief: as §1

[5] = biological target: T4, EHF (Homo sapiens, UniProt Q9NZC4 1-300)
T4 sequence: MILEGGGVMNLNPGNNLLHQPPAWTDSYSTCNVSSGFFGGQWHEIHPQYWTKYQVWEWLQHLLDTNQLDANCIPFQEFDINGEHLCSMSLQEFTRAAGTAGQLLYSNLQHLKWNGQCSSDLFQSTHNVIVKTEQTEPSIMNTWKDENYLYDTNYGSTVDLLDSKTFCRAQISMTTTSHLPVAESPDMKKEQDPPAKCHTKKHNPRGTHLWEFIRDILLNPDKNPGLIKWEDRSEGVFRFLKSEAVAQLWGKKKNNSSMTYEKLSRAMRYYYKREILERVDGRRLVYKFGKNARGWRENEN
Method in brief: as §1

[6] = biological target: SPI1 (Homo sapiens, UniProt P17947 1-270)
Method in brief: as §1

[7] = biological target: SPIB (Homo sapiens, UniProt Q01892 1-262)
Method in brief: as §1

[8] = biological target: ETV5 (Homo sapiens, UniProt P41161 1-510)
Method in brief: as §1

[9] = biological target: T5, SPIC (Homo sapiens, UniProt Q8N5J4 1-248)
T5 sequence: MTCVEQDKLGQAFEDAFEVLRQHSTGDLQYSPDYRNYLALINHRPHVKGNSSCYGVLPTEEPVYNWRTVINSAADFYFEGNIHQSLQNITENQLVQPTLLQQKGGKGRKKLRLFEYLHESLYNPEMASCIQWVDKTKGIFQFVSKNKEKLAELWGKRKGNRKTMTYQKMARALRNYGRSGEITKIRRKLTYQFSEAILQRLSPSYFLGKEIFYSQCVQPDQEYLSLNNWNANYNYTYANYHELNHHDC
Method in brief: as §1

[10] = biological target: ELF4 (Homo sapiens, UniProt Q99607 1-663)
Method in brief: as §1

[11] = biological target: ETV1 (Homo sapiens, UniProt P50549 1-477)
Method in brief: as §1

[12] = biological target: T6, ERF (Homo sapiens, UniProt P50548 1-548)
T6 sequence: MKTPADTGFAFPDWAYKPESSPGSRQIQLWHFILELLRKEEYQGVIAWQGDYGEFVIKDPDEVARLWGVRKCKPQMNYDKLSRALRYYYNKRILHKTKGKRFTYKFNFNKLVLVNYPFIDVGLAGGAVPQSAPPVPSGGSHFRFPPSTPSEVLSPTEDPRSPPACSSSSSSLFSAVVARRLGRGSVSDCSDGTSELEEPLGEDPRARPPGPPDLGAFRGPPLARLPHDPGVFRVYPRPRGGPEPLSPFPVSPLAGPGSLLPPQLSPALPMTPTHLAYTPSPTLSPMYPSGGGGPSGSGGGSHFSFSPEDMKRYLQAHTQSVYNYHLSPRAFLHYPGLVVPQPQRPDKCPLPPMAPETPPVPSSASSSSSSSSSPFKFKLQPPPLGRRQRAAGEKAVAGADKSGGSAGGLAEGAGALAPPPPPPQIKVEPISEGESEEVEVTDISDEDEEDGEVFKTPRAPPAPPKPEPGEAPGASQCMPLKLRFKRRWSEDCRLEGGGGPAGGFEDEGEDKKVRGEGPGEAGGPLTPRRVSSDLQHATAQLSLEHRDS
Method in brief: as §1

[13] = biological target: T7, ETS2 (Homo sapiens, UniProt P15036 1-469)
T7 sequence: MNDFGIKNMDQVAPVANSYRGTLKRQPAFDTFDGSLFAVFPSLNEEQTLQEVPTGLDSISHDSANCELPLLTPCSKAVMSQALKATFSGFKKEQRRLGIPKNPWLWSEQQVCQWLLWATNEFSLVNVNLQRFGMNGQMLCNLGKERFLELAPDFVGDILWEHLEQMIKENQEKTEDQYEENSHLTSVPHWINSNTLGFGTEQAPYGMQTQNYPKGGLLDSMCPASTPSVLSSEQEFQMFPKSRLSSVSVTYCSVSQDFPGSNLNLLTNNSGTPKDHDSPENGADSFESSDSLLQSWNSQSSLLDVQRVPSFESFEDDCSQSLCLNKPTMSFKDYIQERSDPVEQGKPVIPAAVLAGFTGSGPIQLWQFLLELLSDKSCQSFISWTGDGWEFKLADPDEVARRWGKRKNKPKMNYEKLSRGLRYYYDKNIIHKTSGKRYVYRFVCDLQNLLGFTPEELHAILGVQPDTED
Method in brief: as §1

[14] = biological target: T8, SPDEF (Homo sapiens, UniProt O95238 1-335)
T8 sequence: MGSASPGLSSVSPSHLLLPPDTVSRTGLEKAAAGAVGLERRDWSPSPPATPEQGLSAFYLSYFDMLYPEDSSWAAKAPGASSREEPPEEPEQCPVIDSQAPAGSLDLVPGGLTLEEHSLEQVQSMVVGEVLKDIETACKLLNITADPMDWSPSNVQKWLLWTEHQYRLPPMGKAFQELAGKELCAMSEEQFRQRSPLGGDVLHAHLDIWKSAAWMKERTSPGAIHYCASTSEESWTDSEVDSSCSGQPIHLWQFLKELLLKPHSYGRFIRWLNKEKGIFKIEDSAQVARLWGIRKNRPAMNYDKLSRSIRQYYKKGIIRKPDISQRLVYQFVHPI
Method in brief: as §1

[15] = biological target: ETV6 (Homo sapiens, UniProt P41212 1-452)
Method in brief: as §1

[16] = biological target: T9, ERG (Homo sapiens, UniProt P11308 1-479)
T9 sequence: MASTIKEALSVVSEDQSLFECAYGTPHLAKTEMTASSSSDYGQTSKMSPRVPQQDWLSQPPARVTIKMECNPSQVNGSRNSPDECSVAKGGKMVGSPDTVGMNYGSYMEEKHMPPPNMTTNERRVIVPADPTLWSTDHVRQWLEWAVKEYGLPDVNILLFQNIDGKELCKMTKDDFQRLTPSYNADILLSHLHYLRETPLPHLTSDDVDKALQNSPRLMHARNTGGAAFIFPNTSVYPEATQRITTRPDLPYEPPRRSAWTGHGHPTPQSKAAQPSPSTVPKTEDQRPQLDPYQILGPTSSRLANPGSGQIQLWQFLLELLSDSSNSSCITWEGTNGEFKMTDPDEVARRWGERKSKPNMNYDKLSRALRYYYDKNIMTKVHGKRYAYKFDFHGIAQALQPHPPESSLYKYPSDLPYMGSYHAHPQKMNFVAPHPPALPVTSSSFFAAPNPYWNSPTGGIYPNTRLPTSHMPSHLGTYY
Method in brief: as §1

[17] = biological target: T10, ELK3 (Homo sapiens, UniProt P41970 1-407)
T10 sequence: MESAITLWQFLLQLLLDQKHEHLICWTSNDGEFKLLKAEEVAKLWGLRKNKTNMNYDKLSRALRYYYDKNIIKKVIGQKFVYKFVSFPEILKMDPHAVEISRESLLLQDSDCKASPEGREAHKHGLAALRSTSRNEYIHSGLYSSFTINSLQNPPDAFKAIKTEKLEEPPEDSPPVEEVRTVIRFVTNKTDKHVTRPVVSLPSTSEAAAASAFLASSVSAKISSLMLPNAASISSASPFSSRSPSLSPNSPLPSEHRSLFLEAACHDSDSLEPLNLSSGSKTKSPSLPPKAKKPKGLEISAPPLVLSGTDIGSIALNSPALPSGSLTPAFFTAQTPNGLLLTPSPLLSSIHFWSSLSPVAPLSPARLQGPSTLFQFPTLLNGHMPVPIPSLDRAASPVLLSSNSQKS
Method in brief: as §1

[18] = biological target: T11, ETV3 (Homo sapiens, UniProt P41162-2 1-143)
T11 sequence: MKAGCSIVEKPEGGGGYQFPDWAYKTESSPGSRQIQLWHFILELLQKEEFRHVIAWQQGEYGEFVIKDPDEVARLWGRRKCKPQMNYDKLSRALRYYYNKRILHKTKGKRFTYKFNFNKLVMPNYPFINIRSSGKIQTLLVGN
Method in brief: as §1

Sequence of ETV1 (P50549 whole entry): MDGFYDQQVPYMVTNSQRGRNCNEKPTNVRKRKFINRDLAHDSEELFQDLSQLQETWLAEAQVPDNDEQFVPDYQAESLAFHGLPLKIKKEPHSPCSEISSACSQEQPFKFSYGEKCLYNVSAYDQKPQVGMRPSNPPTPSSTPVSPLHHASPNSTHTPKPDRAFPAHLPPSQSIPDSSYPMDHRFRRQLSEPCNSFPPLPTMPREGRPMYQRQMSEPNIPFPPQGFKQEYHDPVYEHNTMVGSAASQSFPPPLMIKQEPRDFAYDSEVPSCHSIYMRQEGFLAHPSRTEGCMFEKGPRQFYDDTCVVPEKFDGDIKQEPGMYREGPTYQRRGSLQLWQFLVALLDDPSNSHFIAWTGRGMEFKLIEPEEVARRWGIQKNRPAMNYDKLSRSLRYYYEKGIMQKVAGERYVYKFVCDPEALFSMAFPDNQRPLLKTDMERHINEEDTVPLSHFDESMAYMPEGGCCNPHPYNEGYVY
Sequence of SPIB (Q01892 whole entry): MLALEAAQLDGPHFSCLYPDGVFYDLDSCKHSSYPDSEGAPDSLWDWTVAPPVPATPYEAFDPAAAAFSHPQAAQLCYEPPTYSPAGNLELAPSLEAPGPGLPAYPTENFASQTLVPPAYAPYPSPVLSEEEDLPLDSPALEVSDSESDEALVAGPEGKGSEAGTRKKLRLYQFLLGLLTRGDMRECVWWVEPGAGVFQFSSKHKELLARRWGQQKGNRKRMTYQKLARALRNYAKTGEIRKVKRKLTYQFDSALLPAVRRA
Sequence of ETV5 (P41161 whole entry): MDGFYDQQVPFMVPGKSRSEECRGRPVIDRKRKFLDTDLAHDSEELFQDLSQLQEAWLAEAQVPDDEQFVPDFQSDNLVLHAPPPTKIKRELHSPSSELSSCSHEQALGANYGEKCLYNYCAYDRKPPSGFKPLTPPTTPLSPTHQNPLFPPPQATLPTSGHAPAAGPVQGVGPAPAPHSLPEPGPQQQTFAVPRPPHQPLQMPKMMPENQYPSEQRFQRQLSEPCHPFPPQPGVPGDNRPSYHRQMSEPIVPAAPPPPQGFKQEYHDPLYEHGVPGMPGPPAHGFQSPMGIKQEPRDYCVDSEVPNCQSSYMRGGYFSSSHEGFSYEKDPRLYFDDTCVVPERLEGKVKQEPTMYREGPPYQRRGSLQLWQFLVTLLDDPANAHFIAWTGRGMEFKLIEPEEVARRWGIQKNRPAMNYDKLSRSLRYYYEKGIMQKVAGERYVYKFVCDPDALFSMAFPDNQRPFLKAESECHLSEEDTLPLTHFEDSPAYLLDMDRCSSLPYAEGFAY
Sequence of ELF4 (Q99607 whole entry): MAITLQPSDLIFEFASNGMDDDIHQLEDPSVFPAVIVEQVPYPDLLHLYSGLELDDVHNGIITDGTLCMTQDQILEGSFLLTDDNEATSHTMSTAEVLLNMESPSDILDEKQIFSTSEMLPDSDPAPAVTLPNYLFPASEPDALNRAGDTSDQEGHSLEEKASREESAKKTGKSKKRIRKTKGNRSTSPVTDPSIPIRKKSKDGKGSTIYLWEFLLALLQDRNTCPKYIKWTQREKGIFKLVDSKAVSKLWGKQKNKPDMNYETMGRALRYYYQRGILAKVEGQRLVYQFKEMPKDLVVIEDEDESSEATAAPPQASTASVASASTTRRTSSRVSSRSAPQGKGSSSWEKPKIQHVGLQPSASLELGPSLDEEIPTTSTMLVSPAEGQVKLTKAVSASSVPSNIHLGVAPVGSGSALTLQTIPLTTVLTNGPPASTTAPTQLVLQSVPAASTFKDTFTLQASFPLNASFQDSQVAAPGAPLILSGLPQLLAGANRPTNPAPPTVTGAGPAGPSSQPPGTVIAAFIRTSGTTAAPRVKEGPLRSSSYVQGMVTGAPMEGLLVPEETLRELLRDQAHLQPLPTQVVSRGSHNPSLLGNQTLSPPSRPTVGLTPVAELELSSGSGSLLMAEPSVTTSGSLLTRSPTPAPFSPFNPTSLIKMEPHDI
Sequence of ETV6 (P41212 whole entry): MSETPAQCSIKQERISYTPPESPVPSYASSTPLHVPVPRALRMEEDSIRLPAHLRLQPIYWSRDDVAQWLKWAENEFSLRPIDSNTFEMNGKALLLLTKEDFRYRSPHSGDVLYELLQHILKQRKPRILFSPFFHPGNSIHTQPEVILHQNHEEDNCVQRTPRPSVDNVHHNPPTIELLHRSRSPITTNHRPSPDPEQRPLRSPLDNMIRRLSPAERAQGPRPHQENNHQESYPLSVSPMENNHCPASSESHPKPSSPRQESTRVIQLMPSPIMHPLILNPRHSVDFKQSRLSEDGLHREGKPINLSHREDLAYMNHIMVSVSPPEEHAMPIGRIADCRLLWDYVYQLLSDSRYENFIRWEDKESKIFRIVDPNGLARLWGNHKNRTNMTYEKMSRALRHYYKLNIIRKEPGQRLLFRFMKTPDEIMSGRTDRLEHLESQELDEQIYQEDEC
Sequence of ELF1 (P32519 whole entry): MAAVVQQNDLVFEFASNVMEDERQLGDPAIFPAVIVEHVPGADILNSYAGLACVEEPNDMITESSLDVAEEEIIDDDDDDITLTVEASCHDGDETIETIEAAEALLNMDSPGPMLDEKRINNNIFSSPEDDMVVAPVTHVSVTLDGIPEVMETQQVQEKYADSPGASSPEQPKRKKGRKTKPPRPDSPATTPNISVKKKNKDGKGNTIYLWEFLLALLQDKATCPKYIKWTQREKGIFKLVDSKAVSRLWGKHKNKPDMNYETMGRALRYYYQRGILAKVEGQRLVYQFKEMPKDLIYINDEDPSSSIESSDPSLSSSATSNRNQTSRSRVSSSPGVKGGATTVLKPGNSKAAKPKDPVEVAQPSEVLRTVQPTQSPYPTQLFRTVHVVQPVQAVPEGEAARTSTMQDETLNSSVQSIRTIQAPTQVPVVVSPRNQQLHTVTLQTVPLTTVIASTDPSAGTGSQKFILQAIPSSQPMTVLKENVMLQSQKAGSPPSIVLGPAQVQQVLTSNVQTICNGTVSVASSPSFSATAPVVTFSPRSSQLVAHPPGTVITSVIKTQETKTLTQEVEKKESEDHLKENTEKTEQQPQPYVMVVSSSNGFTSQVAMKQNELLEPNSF

Sequence | binding signal [1] | binding signal [2] | binding signal [3] | binding signal [4] | binding signal [5] | binding signal [6] | binding signal [7] | binding signal [8] | binding signal [9] | binding signal [10] | binding signal [11] | binding signal [12] | binding signal [13] | binding signal [14] | binding signal [15] | binding signal [16] | binding signal [17] | binding signal [18]
TCGTCA | 1.05 fold enrichment (6-mer frequency, TF over GST control) | 1.09 fold enrichment (6-mer frequency, TF over GST control) | 1.06 fold enrichment (6-mer frequency, TF over GST control) | 1.04 fold enrichment (6-mer frequency, TF over GST control) | 1.02 fold enrichment (6-mer frequency, TF over GST control) | 1.02 fold enrichment (6-mer frequency, TF over GST control) | 1.04 fold enrichment (6-mer frequency, TF over GST control) | 1.04 fold enrichment (6-mer frequency, TF over GST control) | 1.15 fold enrichment (6-mer frequency, TF over GST control) | 1.11 fold enrichment (6-mer frequency, TF over GST control) | 1.09 fold enrichment (6-mer frequency, TF over GST control) | 1.06 fold enrichment (6-mer frequency, TF over GST control) | 1.1 fold enrichment (6-mer frequency, TF over GST control) | 1.06 fold enrichment (6-mer frequency, TF over GST control) | 1.03 fold enrichment (6-mer frequency, TF over GST control) | – | – | –
AGGAAC | 1.03 fold enrichment (6-mer frequency, TF over GST control) | 1.08 fold enrichment (6-mer frequency, TF over GST control) | – | – | 1.06 fold enrichment (6-mer frequency, TF over GST control) | 1.45 fold enrichment (6-mer frequency, TF over GST control) | 1.11 fold enrichment (6-mer frequency, TF over GST control) | 1.1 fold enrichment (6-mer frequency, TF over GST control) | 1.23 fold enrichment (6-mer frequency, TF over GST control) | 1 fold enrichment (6-mer frequency, TF over GST control) | 1.04 fold enrichment (6-mer frequency, TF over GST control) | – | 1.08 fold enrichment (6-mer frequency, TF over GST control) | 1.05 fold enrichment (6-mer frequency, TF over GST control) | 1.04 fold enrichment (6-mer frequency, TF over GST control) | 1.05 fold enrichment (6-mer frequency, TF over GST control) | 1 fold enrichment (6-mer frequency, TF over GST control) | 1.05 fold enrichment (6-mer frequency, TF over GST control)

Source: paper PMC7862700, “An all-to-all approach to the identification of sequence-specific readers for epigenetic DNA modifications on cytosine”
